Experimental data: ChEMBL document CHEMBL3988442, “University of Dundee, Small-Polar-MMV Screening Library” (2021)
Screen size: about 48,000 compounds; about 13,000 (27%) showed an effect of 50% or more. Some of the results follow.

The compounds below were run on Wolbachia pipientis (assay: Anti-Wolbachia Cell-Based Screen). Settings: 5 µM.
Format: functional
Set-up: scale not given: in the data most compounds retested in dose-response had high values

SMILES | Percent Effect [%]
COc1ccc(Cn2ccnc2)cc1F | 137.9
CCOc1cc(C(=O)N(C)C)ccc1NC(=O)c1ccsc1 | -5.987
C[C@H]1CN(C(=O)c2cccnc2)C[C@@]12CCN(CCN1CCCC1)C2=O | 107.9
CN1CCC(N(Cc2ccco2)S(=O)(=O)c2ccc(Br)cc2Cl)CC1 | 36.62
CC(=O)N(Cc1ccsc1)c1ccccc1 | -9.96
COc1ncc(C)cc1NC(=O)COc1ccccc1F | -12.82
Cc1cc(CN(C)Cc2ncc(-c3ccccc3)o2)no1 | 85.66
CCC[C@H]1CN(S(=O)(=O)c2cc(C)ccc2C)C[C@@H]1N | -30.29
CC(C)Cc1noc(CN2CCCC(CNS(N)(=O)=O)C2)n1 (stereo not drawn) | 6.336
Cn1cnc2c1C(COCC1CC1)CN(Cc1ccsc1)C2 (stereo not drawn) | 3.226
CCc1nccn1CC(=O)Nc1cccc(C(=O)OC)c1 | 94.76
CC(=O)NCC(=O)N1C[C@@H]2CC[C@H](Oc3ccccc3Cl)[C@@H]2C1 | 95.47
CCc1ncc(C(=O)N2CCOCC2c2c(C)n[nH]c2C)s1 (stereo not drawn) | 6.424
CC(C)COCCCNC(=O)NCC(O)c1cccc(F)c1 (stereo not drawn) | 93.97
Nc1ccnc(N2CCCC(CCc3ccccc3)(C(=O)O)C2)n1 (stereo not drawn) | -8.777
CC(C)(C)c1nnc(CN2CCOC(Cn3cncn3)C2)o1 (stereo not drawn) | 5.198
CCCc1nc(CN2CCOC(Cn3cncn3)C2)no1 (stereo not drawn) | 3.436

SMILES | Percent Effect [%]
CN(Cc1cc(Br)cn1C)C(=O)c1cscn1 | 4.085
CCc1sc(-c2nnc(CNCCn3cccn3)o2)cc1C | -1.143
Cn1cc(CNC2CCc3ncnn3C2)c(-c2ccncc2)n1 (stereo not drawn) | 11.86
CCN(C)C(C(=O)Nc1ccc2c(c1)CCC(=O)N2)c1ccccc1 (stereo not drawn) | 0.8734
COCc1noc(CCNc2ncnc3c2CCNCC3)n1 | 1.85
Cc1noc(C)c1CN1CCC2(CC1)CN(c1ccccn1)CCO2.O=C(O)C(F)(F)F.O=C(O)C(F)(F)F | -6.126
COCc1ccccc1C(=O)N1CCCC(n2nc(C)cc2C)C1 (stereo not drawn) | 4.248
Cc1cc(C)n(CC2CCCN2C(=O)c2cnccn2)n1 (stereo not drawn) | 101.9
Cc1cnn(CC2CN(CCS(C)(=O)=O)CCO2)c1 (stereo not drawn) | -18.36
Nc1nc(CN2CCOC(Cn3cccn3)C2)nc2ccccc12 (stereo not drawn) | 54.57
CC(C)c1nnc2n1CCN(C(=O)c1ccc(-n3cnnc3)cc1)C2 | -1.108
c1ccc(-c2nccc(CNCC3CCCN3c3cccnn3)n2)cc1 (stereo not drawn) | 1.65
CC(C)NC(=O)c1nc2c(s1)CCCN2Cc1ccccc1 | -9.51
CCN1CC2(CCCCN2C(=O)c2ccn(C)n2)CC1=O (stereo not drawn) | -5.146
OCc1cc2ccccc2nc1NCC1(O)CCC1 | 2.986
O=S(=O)(CCN1CCOC(Cn2cccn2)C1)c1ccccc1 (stereo not drawn) | -8.739
